From ChEMBL document CHEMBL3988442, “University of Dundee, Small-Polar-MMV Screening Library” (2021)
For some of these results: Results with a measured potency or affinity are listed apart.

Experiments:
Design in all cases: scale not given: direction of the effect not stated beside the values
[1] = molecular target: Protein translocase subunit SecA (Escherichia coli (strain K12)) (UniProt P10408); assay: Assay to Identify E. coli SecA ATPase Inhibitors; format: functional; details: 30 µM
[2] = molecular target: T1, Ubiquitin-activating enzyme e1, putative (Leishmania donovani (strain BPK282A1)) (UniProt E9BSI1); assay: Leishmania donovani Ubiquitin Activating Enzyme (LdE1); format: functional; details: 30 µM
T1 sequence (whole entry): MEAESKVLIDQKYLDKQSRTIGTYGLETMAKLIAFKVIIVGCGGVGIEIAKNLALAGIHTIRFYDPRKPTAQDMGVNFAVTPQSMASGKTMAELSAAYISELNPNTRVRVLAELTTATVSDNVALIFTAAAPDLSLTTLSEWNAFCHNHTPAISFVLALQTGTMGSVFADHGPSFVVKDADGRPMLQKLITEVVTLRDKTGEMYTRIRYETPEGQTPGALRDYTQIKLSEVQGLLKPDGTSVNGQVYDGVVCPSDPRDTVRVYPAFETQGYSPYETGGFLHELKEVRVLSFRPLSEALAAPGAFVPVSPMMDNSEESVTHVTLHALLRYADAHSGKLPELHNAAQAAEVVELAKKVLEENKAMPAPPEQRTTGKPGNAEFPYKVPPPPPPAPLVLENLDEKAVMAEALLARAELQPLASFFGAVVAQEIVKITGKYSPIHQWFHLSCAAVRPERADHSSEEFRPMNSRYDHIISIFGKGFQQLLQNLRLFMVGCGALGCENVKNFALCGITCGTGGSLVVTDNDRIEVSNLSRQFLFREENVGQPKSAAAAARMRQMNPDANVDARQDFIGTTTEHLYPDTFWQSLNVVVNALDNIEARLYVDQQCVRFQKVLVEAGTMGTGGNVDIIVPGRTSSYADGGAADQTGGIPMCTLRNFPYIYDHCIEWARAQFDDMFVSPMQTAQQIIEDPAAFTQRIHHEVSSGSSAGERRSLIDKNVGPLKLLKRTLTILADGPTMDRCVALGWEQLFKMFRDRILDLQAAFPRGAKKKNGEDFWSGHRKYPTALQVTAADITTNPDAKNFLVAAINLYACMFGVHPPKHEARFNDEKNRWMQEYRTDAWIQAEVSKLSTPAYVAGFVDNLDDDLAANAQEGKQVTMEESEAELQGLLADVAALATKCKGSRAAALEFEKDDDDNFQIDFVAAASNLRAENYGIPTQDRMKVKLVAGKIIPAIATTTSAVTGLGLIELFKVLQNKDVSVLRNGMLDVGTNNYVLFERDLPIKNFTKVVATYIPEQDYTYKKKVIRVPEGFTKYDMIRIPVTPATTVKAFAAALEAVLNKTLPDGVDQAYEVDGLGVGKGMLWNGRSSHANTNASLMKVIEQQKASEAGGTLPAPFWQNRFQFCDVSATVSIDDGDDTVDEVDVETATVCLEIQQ

[3] = molecular target: AMP-activated protein kinase, AMPK (Homo sapiens) (UniProt P54646+O43741+P54619+Q9UGJ0+Q9Y478+Q13131+Q9UGI9); assay: AMP-dependent Kinase enzyme assay. An in vitro enzyme assay that detects ADP turnover that is directly proportional to AMPK activity. This uses naive AMPK that is activated during the assay with MK-8722; format: functional; details: 30 µM
[4] = molecular target: Sialic acid-binding Ig-like lectin 9 (Homo sapiens) (UniProt Q9Y336); assay: Hs-Siglec9 ALPHAscreen SOP 20170721; details: 10 µM
Chain of Sialic acid-binding Ig-like lectin 9 (Homo sapiens) (Q9Y336 whole entry): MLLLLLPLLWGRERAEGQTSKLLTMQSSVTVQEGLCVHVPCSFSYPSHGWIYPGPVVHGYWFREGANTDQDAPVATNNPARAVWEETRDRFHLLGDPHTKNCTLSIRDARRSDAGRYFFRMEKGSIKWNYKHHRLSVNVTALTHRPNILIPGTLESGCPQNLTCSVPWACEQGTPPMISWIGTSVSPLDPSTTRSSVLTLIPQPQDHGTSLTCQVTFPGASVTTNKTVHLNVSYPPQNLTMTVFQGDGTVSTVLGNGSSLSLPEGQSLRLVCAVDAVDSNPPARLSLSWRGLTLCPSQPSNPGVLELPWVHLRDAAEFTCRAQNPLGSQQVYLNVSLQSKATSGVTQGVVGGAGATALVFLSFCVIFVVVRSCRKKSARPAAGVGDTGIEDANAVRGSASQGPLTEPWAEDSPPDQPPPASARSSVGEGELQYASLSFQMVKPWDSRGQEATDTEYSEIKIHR

Trypanosoma cruzi = assay: Trypanosoma cruzi phosphomannomutase and mannose-1-phosphate guanylyltransferase assay; format: functional; details: 10 µM
[5] = molecular target: T2, Arginase-2, mitochondrial (Homo sapiens) (UniProt P78540); assay: in vitro enzyme assay to detect the production of urea directly proportional to the activity of Arginase II; format: functional; details: 33.3 µM; also: in the data most compounds retested in dose-response had high values
T2 sequence (whole entry): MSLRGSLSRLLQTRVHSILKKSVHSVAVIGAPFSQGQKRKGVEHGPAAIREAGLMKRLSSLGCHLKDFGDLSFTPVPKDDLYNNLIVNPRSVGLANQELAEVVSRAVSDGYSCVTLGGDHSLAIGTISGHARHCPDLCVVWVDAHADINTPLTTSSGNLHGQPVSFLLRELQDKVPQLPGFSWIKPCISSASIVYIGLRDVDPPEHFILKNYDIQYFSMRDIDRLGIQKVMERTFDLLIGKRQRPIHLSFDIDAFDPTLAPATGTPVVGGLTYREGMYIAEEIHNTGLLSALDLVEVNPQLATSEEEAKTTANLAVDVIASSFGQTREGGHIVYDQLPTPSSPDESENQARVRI

[6] = molecular target: T3, Proteasome subunit beta (Trypanosoma cruzi) (UniProt O96673); assay: Trypanosoma cruzi proteasome chymotrypsin-like activity (TcProtChymo) assay.; also: in the data most compounds retested in dose-response had high values; format: functional; details: 9.37 µM
T3 sequence (whole entry): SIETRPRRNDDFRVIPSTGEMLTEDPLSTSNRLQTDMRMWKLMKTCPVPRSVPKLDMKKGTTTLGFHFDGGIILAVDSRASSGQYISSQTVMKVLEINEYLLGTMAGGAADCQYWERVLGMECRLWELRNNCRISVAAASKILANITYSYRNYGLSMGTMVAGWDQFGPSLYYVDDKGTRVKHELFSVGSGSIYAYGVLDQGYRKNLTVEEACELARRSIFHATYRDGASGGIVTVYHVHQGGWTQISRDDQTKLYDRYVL

Homo sapiens = species: Homo sapiens; assay: To identify inhibition of the IFN signalling (Jak-Stat) pathway via expression of an eGFP reporter gene under the control of an IFN-stimulated response element (ISRE) containing MxA promoter.; format: functional; details: 30 µM
[7] = molecular target: T4, Tyrosyl-tRNA synthetase, putative (Trypanosoma cruzi (strain CL Brener)) (UniProt Q4DSP6); assay: Trypanosoma cruzi tyrosyl tRNA synthetase (TcYRS) _High Tyrosine SOP; format: functional; details: 30 µM; also: in the data most compounds retested in dose-response had high values
T4 sequence (whole entry): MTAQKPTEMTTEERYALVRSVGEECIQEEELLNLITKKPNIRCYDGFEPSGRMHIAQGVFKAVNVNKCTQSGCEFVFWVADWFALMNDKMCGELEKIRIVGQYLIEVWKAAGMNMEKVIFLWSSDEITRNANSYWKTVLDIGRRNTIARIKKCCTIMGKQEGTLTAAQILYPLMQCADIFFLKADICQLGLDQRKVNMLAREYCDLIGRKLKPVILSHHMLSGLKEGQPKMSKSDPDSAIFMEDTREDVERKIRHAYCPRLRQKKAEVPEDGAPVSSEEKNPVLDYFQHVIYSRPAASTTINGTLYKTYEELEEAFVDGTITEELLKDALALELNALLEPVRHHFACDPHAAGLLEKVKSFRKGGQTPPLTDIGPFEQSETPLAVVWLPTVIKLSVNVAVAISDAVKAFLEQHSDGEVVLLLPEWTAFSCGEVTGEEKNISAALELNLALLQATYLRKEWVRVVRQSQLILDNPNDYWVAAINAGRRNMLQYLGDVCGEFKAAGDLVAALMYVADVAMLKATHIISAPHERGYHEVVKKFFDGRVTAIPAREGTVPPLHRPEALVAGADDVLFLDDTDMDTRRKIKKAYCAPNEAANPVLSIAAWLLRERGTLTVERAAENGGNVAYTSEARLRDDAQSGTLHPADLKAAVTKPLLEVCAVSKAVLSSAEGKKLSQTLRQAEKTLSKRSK

[8] = molecular target: T4, Tyrosyl-tRNA synthetase, putative (Trypanosoma cruzi (strain CL Brener)); assay: Trypanosoma cruzi tyrosyl tRNA synthetase (TcYRS) SOP; format: functional; details: 30 µM
[9] = molecular target: Chromo domain-containing protein 1 (Saccharomyces cerevisiae (strain ATCC 204508 / S288c) (Baker's yeast)) (UniProt P32657); assay: ScCHD-1 Enzyme Inhibition Assay; format: functional; details: 30 µM; also: in the data most compounds retested in dose-response had high values
Chain of Chromo domain-containing protein 1 (Saccharomyces cerevisiae (strain ATCC 204508 / S288c) (Baker's yeast)) (P32657 whole entry, the tested form may be a part): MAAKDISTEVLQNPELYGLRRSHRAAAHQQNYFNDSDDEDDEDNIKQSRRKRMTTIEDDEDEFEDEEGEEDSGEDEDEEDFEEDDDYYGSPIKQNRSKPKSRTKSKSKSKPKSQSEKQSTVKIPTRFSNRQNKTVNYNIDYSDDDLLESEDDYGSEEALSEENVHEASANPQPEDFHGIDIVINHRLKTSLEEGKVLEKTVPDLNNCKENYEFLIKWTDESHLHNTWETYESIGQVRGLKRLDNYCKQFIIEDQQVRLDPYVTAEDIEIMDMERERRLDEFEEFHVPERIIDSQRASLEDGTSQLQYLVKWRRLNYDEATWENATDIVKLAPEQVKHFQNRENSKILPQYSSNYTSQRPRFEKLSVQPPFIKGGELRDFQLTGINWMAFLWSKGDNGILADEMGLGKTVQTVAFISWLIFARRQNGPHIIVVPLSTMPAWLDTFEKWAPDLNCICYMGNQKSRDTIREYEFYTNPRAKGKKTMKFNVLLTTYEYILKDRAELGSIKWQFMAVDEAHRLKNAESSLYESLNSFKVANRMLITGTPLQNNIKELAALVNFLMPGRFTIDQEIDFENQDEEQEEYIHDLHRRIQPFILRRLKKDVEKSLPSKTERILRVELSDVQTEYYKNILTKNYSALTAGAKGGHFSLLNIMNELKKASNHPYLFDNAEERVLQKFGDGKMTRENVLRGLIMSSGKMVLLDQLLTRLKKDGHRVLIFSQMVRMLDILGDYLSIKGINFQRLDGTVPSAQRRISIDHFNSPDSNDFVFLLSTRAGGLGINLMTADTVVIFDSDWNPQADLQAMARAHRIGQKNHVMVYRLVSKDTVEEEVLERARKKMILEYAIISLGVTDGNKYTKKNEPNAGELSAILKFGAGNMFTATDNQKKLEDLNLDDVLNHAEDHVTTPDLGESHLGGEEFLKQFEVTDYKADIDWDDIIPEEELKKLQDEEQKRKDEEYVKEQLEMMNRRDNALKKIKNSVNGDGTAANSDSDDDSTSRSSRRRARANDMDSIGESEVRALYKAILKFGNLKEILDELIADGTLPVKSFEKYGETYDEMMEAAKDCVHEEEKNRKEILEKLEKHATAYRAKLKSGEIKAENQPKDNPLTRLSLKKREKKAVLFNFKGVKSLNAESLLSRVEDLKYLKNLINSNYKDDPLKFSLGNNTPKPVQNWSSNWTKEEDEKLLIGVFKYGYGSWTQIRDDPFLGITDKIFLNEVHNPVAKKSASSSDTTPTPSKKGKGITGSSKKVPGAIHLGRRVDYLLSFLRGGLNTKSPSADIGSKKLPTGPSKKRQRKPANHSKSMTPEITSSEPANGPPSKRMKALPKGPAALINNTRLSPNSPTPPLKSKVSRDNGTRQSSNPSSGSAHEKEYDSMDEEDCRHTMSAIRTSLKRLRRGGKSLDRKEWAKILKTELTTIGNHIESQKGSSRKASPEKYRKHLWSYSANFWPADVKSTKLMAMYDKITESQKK

Chain of Protein translocase subunit SecA (Escherichia coli (strain K12)) (P10408 whole entry): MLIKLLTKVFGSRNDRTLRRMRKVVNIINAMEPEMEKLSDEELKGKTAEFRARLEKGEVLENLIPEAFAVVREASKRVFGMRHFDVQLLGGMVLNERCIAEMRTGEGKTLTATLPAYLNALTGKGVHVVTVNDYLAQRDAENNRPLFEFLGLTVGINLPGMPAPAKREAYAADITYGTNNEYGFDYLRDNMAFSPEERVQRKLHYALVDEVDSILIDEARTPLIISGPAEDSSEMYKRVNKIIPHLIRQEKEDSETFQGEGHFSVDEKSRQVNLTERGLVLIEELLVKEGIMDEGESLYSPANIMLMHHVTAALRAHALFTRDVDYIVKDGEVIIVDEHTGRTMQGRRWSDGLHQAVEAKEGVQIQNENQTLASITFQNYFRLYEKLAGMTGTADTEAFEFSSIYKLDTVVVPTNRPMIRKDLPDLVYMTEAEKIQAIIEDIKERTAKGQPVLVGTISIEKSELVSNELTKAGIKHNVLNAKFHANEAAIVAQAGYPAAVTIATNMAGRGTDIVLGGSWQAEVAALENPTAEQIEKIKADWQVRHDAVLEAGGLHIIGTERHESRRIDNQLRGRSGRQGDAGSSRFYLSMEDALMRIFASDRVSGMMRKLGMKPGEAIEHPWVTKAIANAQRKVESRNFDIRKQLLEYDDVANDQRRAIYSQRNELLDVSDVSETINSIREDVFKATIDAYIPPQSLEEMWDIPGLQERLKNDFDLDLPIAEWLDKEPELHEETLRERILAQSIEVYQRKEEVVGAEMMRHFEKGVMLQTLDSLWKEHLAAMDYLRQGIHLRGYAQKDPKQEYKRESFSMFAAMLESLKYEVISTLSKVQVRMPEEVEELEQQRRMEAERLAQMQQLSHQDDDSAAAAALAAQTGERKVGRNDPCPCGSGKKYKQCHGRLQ

Row | SMILES | Percent Effect [1] | Percent Effect [2] | Percent Effect [3] | Percent Effect [4] | Percent Effect (Trypanosoma cruzi) | Percent Effect [5] | Percent Effect [6] | Percent Effect (Homo sapiens) | Percent Effect [7] | Percent Effect [8] | Percent Effect [9]
1 | CC(C)(C)C(=O)NCCn1ccc(-c2ccncc2)n1 | -2.96% | 2.74% | -5.12% | 4.58% | 3.33% | 11.4% | 9.23% | 21.9% | 1.07% | 2.5% | -2.64%
2 | Cc1cc(NC(=O)CN2CCc3cnc(C)nc3C2)on1 | -3.81% | 5.26% | -27.9% | 2.68% | 7.75% | 1.8% | 9.39% | -5.85% | 8.37% | 16.1% | -7.97%
3 | COC(=O)c1sccc1S(=O)(=O)NCC1(O)CCOc2ccccc21 (stereo unspecified) | -3.54% | 0% | 5.9% | -3.21% | -3.72% | 1.82% | 1.77% | 4.11% | 0% | 7.5% | -4.1%
4 | O=C(NC1CC1)N1CCc2ncnc(-c3ccncc3)c2CC1 | 5.45% | 10.7% | 17.6% | 1.38% | -6.37% | -55.4% | 12% | 4.1% | 2.08% | 25% | -4.64%
5 | CN(CCc1ccccn1)S(=O)(=O)N1CCCC1c1ccco1 (stereo unspecified) | 0.19% | 16.2% | 2.74% | -10.8% | -9.94% | 4.25% | 13.1% | 17.6% | 6.93% | 11% | -5.75%
6 | Cc1cc(C)cc(-c2ccc(CC3(C(=O)O)CCOCC3)cc2)c1 | -8.77% | -4.05% | 12.1% | -1.64% | -3.95% | -3.48% | 1.25% | 18% | -20.4% | -37.7% | -2.15%
7 | O=C(C1CCC1)N1CCN(Cc2ccsc2)[C@H]2CS(=O)(=O)C[C@H]21 | -4.53% | 2.6% | 1.04% | 4.76% | -5.41% | 1.38% | 15.8% | 2.92% | 2.15% | 3.7% | -0.294%
8 | O=C(CO[C@@H]1CC[C@H]2[C@H]1OCCN2CC1CCOCC1)N1CCCC1 | -4.19% | 0% | 2.42% | -1.24% | -3.12% | 2.08% | 11.1% | 2.51% | 8.91% | 8.54% | 1.37%
9 | Cn1nccc1C(=O)N1CCOC(Cc2cccnc2)C1 (stereo unspecified) | -5.75% | 10.7% | -3.23% | 4.56% | 5.91% | -3.03% | -4.85% | 7.36% | 6.38% | 16.7% | -7.31%
10 | O=C1[C@H]2CN(Cc3nccs3)C[C@H]2CN1c1ccsc1 | -6.53% | 0% | 8.27% | -7.06% | -2.25% | 0.319% | 12.4% | -3.04% | -1.08% | 2.56% | -0.738%
11 | Cc1nc(CN2CCn3cc(CNC(=O)C4CCC4)nc3C2)cs1 | -1.94% | 13.3% | -0.557% | 6.49% | 4.63% | -45.3% | 24.1% | -2.13% | 9.38% | 27.5% | -8.63%
